ssDAF-12 act = S. stercoralis DAF-12 nuclear receptor activators, primary screen, cell-based, luminescence, HEK293, GRIP1 co-expression, lit1-tk-luc; Nuclear hormone receptor DAF-12 (Strongyloides stercoralis); HEK293 ssDAF-12/GRIP1 lit1-tk-luc reporter; % of 3 µM dafachronic acid response; activation, % at 6.8 µM; actives 1% (n = 370,000);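 active = activation above the mean over all tested compounds plus 3 SD, cut at about 0.9% in these data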;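 also: 0% = DMSO-only wells and 100% = 3 µM delta7-dafachronic acid wells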
DAX1 inh-1 = DAX1 (NR0B1) inhibitors on StAR promoter, primary screen, cell-based, luminescence, SF-1 (NR5A1), full-length DAX-1; HEK293T StAR-luciferase reporter, SF-1/DAX-1 repression relief; inhibition, % at 6.8 µM; actives 1.1% (n = 370,000);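 active = inhibition above the mean over all tested compounds plus 3 SD, cut at about 3.6% in these data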;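 also: 0% = DAX-1 cells with DMSO and 100% = cells lacking DAX-1 with DMSO; higher inhibition means more luminescence from relief of DAX-1 repression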
DAX1 inh-2 = DAX1 (NR0B1) inhibitors, primary screen, cell-based, HEK293, Gal4-DAX1, luciferase luminescence; actives 0.99% (n = 340,000); Nuclear receptor subfamily 0 group B member 1 (Homo sapiens), P51843; HEK293 Gal4-DAX1 luciferase reporter; inhibition, % at 6.75 µM; AID 504766, 2011;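 active = inhibition above the mean over all tested compounds plus 3 SD, cut at about 4.2% in these data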;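 also: 0% = DAX1-transfected cells with DMSO and 100% = empty-vector control cells with DMSO; inhibition shows as a rise in luminescence from relieved DAX1 repression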
Target sequence (P51843 207-470 limits assumed): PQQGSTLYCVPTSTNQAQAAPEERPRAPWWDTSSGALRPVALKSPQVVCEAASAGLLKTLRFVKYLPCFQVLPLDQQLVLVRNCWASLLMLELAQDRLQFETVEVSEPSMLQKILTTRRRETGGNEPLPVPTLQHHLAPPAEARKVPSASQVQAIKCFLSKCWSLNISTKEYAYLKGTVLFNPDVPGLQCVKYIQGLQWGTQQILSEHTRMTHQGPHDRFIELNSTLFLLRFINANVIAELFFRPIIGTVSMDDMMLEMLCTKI
hgDAF-12 ag = H. glycines DAF-12 receptor agonists, primary screen, cell-based, luminescence, HEK293, GAL4 fusion, UAS-luciferase; activation, % at 6.8 µM; actives 1.8% (n = 370,000); HEK293 GAL4-hgDAF12 UAS-luciferase reporter, agonist luminescence; normalized to butyrate control; Nuclear hormone receptor DAF-12 (Heterodera glycines), GAL4 fusion;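 active = activation above a cutoff set at the mean of all screened compounds plus 3 SD, cut at about 10% in these data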;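 also: 0% = DMSO wells and 100% = sodium butyrate wells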
hcDAF-12 act = H. contortus DAF-12 nuclear receptor activators, primary screen, cell-based, luminescence, HEK293, lit1-tk-luc reporter. HEK293 hcDAF-12 lit1-tk-luc reporter; 0% DMSO, 100% Δ7-dafachronic acid. activation, % at 6.8 µM. actives 1.4% (n = 370,000). AID 652067, 2013;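 active = activation above the mean of all tested compounds plus 3 SD, cut at about 5.5% in these data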;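 also: 100% = response to 3 µM Δ7-dafachronic acid high control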
* marks the source's active call; other numbers are inactive results; . = not tested or not shown. Most compounds without a hit are left out; they make up all but 4.1% or so of the library.

SMILES	ssDAF-12 act	DAX1 inh-1	DAX1 inh-2	hgDAF-12 ag	hcDAF-12 act
Cc1ccc(C=C2C(=O)c3ccccc3C2=O)o1	-1	0	1	5	6.3*
O=c1c2[nH]c3ccc(F)cc3c2nc2n1CCCS2	-1	0	1	0	-1
COc1ccc(OCc2cc(C(=O)N3CCN(CC4CC4)CC3)no2)c(Cl)c1	-1	3.6*	2	8	1
Nc1nc(-c2cc3ccccc3o2)cs1	0	3	5.2*	9	3
CC1CC(C)CN(C(=O)CCNC(=O)Cn2ccc3ccccc3c2=O)C1 (stereo unspecified)	-1	0	2	-1	1
CCCc1nc2c3ccccc3ccn2c1CC1CCCCC1	0	1	.	6	6.2*
O=C(OCc1nc2ccccc2s1)c1ccc(Br)s1	1.1*	0	2	5	3
CCCn1nnc(NC(=O)c2cc(Br)ccc2OC)n1	1.1*	0	1	1	-1
Cc1ccccc1N1CCN(c2ccccc2NC(=O)/C=C\C(=O)O)CC1	0	0	0	1	4
CCOC(=O)N1CCN(C(=O)C[C@H]2C(=O)N(CCCOC)C3=CCCC[C@@]32C(=O)OCC)CC1	0	-1	.	-3	0
Cc1cc(-c2ccn[nH]2)c(C)s1	-2	0	-1	0	-2
C[C@H]1CCCN1c1ccc2c(c1)O[C@H]1CCN(C1)S2(=O)=O	-1	-2	.	0	-3
O=C(Nc1cccc(O)c1)c1cc(-c2ccco2)on1	-1	1	1	11*	1
OC(CNCc1ccccc1)c1ccccc1 (stereo unspecified)	-1	0	4.5*	4	-1
CC(C)(C)C(=O)OCc1nc(-c2ccc3c(c2)OCCO3)cs1	-1	0	1	4	2
Cc1ccc(NC(=O)c2ccc3nc[nH]c3c2)c(O)c1	0	3	2	11*	6.2*
Cc1occc1-c1nnc(SCCNCCO)o1	-2	0	0	13*	2
CCN(CC)C(=O)CC[C@@H]1CC[C@]2(CCCN(Cc3ccc(Cl)cc3)C2)O1	-1	1	.	-2	-2
Cc1ccc([N+](=O)[O-])cc1-c1ccc(/C=N/NC(=O)CN2CCOCC2)o1	0.9*	0	-1	2	1
CC(C)C[C@@H]1COc2cc(Br)ccc2S(=O)(=O)N1Cc1cn(Cc2ccco2)nn1	-2	-1	.	0	-1
C=CCC12C=C(OC)C(=O)C(C1=O)C(c1ccc(OC)cc1)C2C (stereo unspecified)	-1	0	.	3	1
CC1CCCCC1Nc1nc2ccc(Cl)cc2n2cnnc12 (stereo unspecified)	-2	0	-1	-3	-3
CCOC(=O)N/N=C/c1c(C)nn(-c2ccccc2Cl)c1Cl	-1	1	2	11*	4
O=C(O)C(CO)N=Cc1c(O)c2ccccc2oc1=O (stereo unspecified)	-1	0	1	-1	-1
CN(C(=O)COC(=O)CSc1ccccc1)c1c(N)n(Cc2ccccc2)c(=O)[nH]c1=O	-1	0	0	0	-2
CC(=O)c1c(C)nc(Nc2nc(C)c3cc(C)ccc3n2)nc1C	-2	0	-1	-2	0
O=C(N/N=C/CCc1ccccc1)c1ccccc1	0	3	1	11*	1
